This note sets out measurements from PubChem BioAssay (Tox21).

Experiment [1] in a line: qHTS assay to identify small molecule antagonists of the glucocorticoid receptor (GR) signaling pathway - cell viability counter screen (AID 720693). Further: nearly all actives have a fitted effect of over 55% in size.
Experiment [2] in a line: qHTS assay for identifying genotoxic compounds that show differential cytotoxicity against isogenic chicken DT40 cell lines with known DNA damage response pathways - wild type cell line (AID 743012). Further: nearly all actives have a fitted effect of over 60% in size. Further: potency means the concentration at half of the fitted maximal effect. The gist of the method: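 Viability of DNA repair-proficient chicken DT40 cells was assessed by CellTiter-Glo luminescence following 40 h compound exposure at 37 C/5% CO2.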
For orientation: In qHTS, concentration-response curves come from the screen itself.

A short description of experiment [3]: qHTS assay for identifying genotoxic compounds that show differential cytotoxicity against isogenic chicken DT40 cell lines with known DNA damage response pathways - Rev3 mutant cell line (AID 743014). Further: nearly all actives have a fitted effect of over 55% in size. Further: potency means the concentration at half of the fitted maximal effect.
Experiment [4] can be described thus: qHTS assay to identify small molecule antagonists of the androgen receptor (AR) signaling pathway - cell viability counter screen (AID 743033; further: nearly all actives have a fitted effect of over 45% in size).
Experiment [5] in a line: qHTS assay to identify small molecule antagonists of the androgen receptor (AR) signaling pathway using the MDA cell line - cell viability counter screen (AID 743041; further: nearly all actives have a fitted effect of over 45% in size). The gist of the method:
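Compound exposure lasted 16 h at 37C in MDA-kb2 AR-luc cells stimulated with R1881. Protease-based CellTiter-Fluor reagent was applied for the final 30 min and fluorescence measured.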

A short description of experiment [6]: qHTS assay to identify small molecule antagonists of the thyroid receptor (TR) signaling pathway (AID 743065). Further: nearly all actives have a fitted effect of over 55% in size. Further: potency means the concentration at half of the fitted maximal effect. The gist of the method:
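GH3.TRE-Luc rat pituitary cells (two TREs driving luciferase) were dosed with compound, then stimulated with 1 nM T3 (final) for 23.5 h at 37 C. ONE-Glo luminescence was the read-out, with CellTiter-Fluor fluorescence as the cytotoxicity counter-screen.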

Experiment [7] deals with thyroid hormone receptor (rat, GH3 cells). In words: qHTS assay to identify small molecule agonists of the thyroid receptor (TR) signaling pathway (AID 743066; calls by dose curve).
Experiment [8] deals with Estrogen receptor (Homo sapiens) (UniProt P03372). The experiment can be described thus: qHTS assay to identify small molecule antagonists of the estrogen receptor alpha (ER-alpha) signaling pathway (AID 743069; active means well fitted curve in the direction sought with a large enough effect in the signal ratio in the repeat runs, not every such curve was filed as active; the % refers to the signal ratio). The gist of the method:
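In this cell-based reporter format, GripTite HEK293 cells harbouring ER-alpha-UAS-bla were grown overnight with 2% charcoal-stripped FBS, dosed with DMSO-dissolved compounds, then challenged with 17beta-estradiol. After 18 hr at 37C, beta-lactamase activity was detected by FRET fluorescence.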

A short description of experiment [9]: qHTS assay to identify small molecule antagonists of the estrogen receptor alpha (ER-alpha) signaling pathway - cell viability counter screen (AID 743074; calls by dose curve; further: nearly all actives have a fitted effect of over 45% in size).
Experiment [10] addresses Estrogen receptor (Homo sapiens) (UniProt P03372). The experiment can be described thus: qHTS assay to identify small molecule agonists of the estrogen receptor alpha (ER-alpha) signaling pathway (AID 743075; calls by dose curve).
The target is the same in experiment [11]. In words: qHTS assay to identify small molecule agonists of the estrogen receptor alpha (ER-alpha) signaling pathway using the BG1 cell line (AID 743079). Further: nearly all actives have a fitted effect of over 20% in size. Further: potency means the concentration at half of the fitted maximal effect. As to conditions: BG1Luc4E2 cells, ERE-luciferase agonist, 22 h; activation: at 70.3 µM (top of the series).
Experiment [12] can be described thus: qHTS assay to identify small molecule antagonists of the estrogen receptor alpha (ER-alpha) signaling pathway using the BG1 cell line (AID 743080; calls by dose curve;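 further: BG1 cells stimulated with 17beta-estradiol alongside compound; nearly all actives have a fitted effect of over 25% in size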). The gist of the method: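 Luminescence from a 4×ERE-luciferase reporter in BG1-Luc-4E2 cells served as read-out. Cells, pre-cultured 5 days in stripped-serum phenol-red-free medium, were exposed to compound with 17beta-estradiol co-stimulation for 21.5 h at 37 C.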

Experiment [13] is described as follows: qHTS assay to identify small molecule antagonists of the estrogen receptor alpha (ER-alpha) signaling pathway using the BG1 cell line - cell viability counter screen (AID 743081).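 Further: compound given together with 17beta-estradiol as the ER stimulus; nearly all actives have a fitted effect of over 45% in size.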
A further experiment deals with Aromatase (Homo sapiens) (UniProt P11511). The experiment can be described thus: qHTS assay to identify aromatase inhibitors (AID 743083). Further: nearly all actives have a fitted effect of over 55% in size.
Chain of Aromatase (Homo sapiens) (P11511 whole entry, looked up): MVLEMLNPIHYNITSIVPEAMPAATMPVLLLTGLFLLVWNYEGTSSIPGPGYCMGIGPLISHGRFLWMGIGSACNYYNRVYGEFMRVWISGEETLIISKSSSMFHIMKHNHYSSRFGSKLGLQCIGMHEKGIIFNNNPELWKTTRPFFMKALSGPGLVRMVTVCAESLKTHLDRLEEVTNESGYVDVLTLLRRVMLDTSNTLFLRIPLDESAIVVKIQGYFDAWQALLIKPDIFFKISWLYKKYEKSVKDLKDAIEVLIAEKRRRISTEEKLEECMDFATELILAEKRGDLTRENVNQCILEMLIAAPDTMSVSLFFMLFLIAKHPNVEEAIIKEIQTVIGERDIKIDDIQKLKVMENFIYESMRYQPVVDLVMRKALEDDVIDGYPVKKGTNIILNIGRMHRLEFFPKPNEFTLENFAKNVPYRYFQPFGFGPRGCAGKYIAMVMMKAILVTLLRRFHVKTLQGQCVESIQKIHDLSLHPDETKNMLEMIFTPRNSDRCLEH
Experiment [14] can be described thus: qHTS assay for identifying genotoxic compounds that show differential cytotoxicity against isogenic chicken DT40 cell lines with known DNA damage response pathways - Rad54/Ku70 mutant cell line (AID 743015). Further: nearly all actives have a fitted effect of over 60% in size. Further: potency means the concentration at half of the fitted maximal effect.
Experiment [15] is described as follows: qHTS assay to identify small molecule antagonists of the thyroid receptor (TR) signaling pathway - cell viability counter screen (AID 743064). Further: nearly all actives have a fitted effect of over 50% in size. The essentials:
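Counter screen for cytotoxicity: compound plus T3 (1 nM final) on GH3.TRE-Luc cells, 23.5 h at 37 °C, then fluorescence viability readout with CellTiter-Fluor.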

The target in experiment [16] is Androgen receptor (Homo sapiens) (UniProt P10275). The experiment can be described thus: qHTS assay to identify small molecule agonists of the androgen receptor (AR) signaling pathway using the MDA cell line (AID 743040; further: nearly all actives have a fitted effect of over 20% in size). The gist of the method:
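Testing was done with the MDA-kb2 AR-luc line, a human breast carcinoma stably transfected with MMTV-luciferase containing AR and GR response elements. Cells were exposed 16 h at 37C before ONE-Glo luminescence detection.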

Experiment [17] shares this target. The experiment can be described thus: qHTS assay to identify small molecule antagonists of the androgen receptor (AR) signaling pathway using the MDA cell line (AID 743042; further: nearly all actives have a fitted effect of over 55% in size). The essentials:
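MDA-kb2 breast carcinoma cells carrying MMTV-luciferase (AR/GR responsive) were co-treated with compounds and the agonist R1881 for 16 h at 37C. Inhibition read as ONE-Glo luminescence; CellTiter-Fluor fluorescence measured in parallel for cytotoxicity.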

Experiment [18] has the same target. In words: qHTS assay to identify small molecule antagonists of the androgen receptor (AR) signaling pathway (AID 743035; active means well fitted inhibition curve with a large enough effect in the signal ratio in the repeat runs, not every such curve was filed as active; the % refers to the signal ratio). The essentials: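 Reporter HEK293 cells were exposed to compounds and R1881 overnight (16 h, 37C); beta-lactamase activity was then quantified by FRET fluorescence.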
Experiment [19] shares this target. The experiment can be described thus: qHTS assay to identify small molecule agonists of the androgen receptor (AR) signaling pathway (AID 743036; active means well fitted activation curve with a large enough effect in the signal ratio in the repeat runs, with a control signal flat, not every such curve was filed as active; the % refers to the signal ratio). The essentials:
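In this Tox21 qHTS, 2,000 HEK293 AR-bla cells per well were incubated with compounds for 16 h at 37C and 5% CO2. Fluorescence intensity was recorded 2 h after adding LiveBLAzer B/G FRET substrate at room temperature.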

Molecules are shown by their SMILES. Records with an inconclusive call do not appear. The source made the active and inactive calls. Unless noted, the call rests on the fitted dose curve; in most records, active means well fitted curve in the direction sought with a large enough effect in the repeat runs; inconclusive means weak or mixed curves; inactive means no such curve, though single readings can be large; an effect the other way counts as inactive or inconclusive.

Chain of Estrogen receptor (Homo sapiens) (P03372 whole entry, looked up): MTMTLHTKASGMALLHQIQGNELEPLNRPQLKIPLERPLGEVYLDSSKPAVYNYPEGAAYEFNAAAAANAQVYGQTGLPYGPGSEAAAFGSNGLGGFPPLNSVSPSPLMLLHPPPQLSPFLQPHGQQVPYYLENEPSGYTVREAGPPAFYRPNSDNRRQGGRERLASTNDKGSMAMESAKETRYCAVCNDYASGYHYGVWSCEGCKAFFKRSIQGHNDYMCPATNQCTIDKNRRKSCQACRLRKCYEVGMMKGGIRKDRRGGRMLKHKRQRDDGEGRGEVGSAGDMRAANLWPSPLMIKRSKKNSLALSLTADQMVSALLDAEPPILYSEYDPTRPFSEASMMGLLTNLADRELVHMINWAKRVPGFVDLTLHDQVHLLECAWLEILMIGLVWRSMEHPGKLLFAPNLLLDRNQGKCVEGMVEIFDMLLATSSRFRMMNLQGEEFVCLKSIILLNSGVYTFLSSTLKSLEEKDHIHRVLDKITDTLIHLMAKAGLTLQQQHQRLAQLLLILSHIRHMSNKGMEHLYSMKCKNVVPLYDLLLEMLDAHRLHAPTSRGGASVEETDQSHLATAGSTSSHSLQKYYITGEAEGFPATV
Chain of Androgen receptor (Homo sapiens) (P10275 whole entry, looked up): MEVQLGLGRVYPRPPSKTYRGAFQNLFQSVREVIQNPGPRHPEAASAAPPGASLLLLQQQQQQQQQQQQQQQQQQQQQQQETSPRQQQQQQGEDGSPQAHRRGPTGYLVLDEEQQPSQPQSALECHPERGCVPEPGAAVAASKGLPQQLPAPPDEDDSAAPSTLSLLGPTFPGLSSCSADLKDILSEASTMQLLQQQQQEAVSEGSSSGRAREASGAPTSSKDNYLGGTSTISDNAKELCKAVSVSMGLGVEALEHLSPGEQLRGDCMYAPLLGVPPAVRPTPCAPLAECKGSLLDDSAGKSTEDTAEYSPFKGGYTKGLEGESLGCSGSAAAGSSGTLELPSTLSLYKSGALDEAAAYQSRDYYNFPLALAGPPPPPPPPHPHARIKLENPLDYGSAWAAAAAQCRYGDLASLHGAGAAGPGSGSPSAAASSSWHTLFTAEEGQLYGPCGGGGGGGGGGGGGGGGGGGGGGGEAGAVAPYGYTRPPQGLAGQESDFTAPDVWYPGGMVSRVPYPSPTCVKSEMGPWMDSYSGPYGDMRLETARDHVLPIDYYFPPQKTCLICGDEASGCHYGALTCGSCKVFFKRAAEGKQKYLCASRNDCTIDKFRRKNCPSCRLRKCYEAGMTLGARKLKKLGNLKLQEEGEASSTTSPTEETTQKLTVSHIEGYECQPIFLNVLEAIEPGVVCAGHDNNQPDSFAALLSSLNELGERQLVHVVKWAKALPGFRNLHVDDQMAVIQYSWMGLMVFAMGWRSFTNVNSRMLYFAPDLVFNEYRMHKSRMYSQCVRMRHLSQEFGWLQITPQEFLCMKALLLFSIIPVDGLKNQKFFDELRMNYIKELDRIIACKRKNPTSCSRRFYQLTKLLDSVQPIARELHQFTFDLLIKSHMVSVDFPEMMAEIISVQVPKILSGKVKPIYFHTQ

Turning to `Cc1cc(C(=C2C=CC(=Nc3ccc(S(=O)(=O)O)cc3S(=O)(=O)O)C=C2)c2ccc(Nc3ccc(S(=O)(=O)O)cc3)cc2)ccc1N`, the Potency entry in experiment [1], in experiment [2], in experiment [3], in experiment [4], in experiment [5] and in [6] was “inactive” in each case. The Potency entry in [8], in [9], in experiment [10], in experiment [11], in experiment [12] and in experiment [13] was “inactive” throughout. Further, the Potency entry with Aromatase (Homo sapiens) is “inactive”. In addition, in [7], the compound was classed as inactive.
With `O=C1NCCN1`, the Potency entry in [1], in [2], in [14], in experiment [4], in experiment [5] and in [15] was “inactive” each time. For the same compound, the Potency entry in experiment [6], in experiment [8], in [9], in [10], in [11] and in experiment [12] was “inactive” each time. Besides, the Potency entry (in [13]; with Aromatase (Homo sapiens)) was “inactive” in each case. In addition, in [7], the compound was called inactive.
Turning to `CCOC(=O)[C@@H](C)Oc1ccc(Oc2nc3ccc(Cl)cc3o2)cc1`, the Potency result in [1], in experiment [4], in experiment [16], in experiment [5], in experiment [17] and in experiment [15] was “inactive” throughout. Besides, the Potency result (in [9]; in [13]; with Aromatase (Homo sapiens)) was “inactive” in each case. The Potency was 68.6 µM (active) in [2] and 61.1 µM (active) in experiment [14]. In experiment [7], the result was inactive.
In the case of `CC[C@H](NC(=O)c1cc(F)ccc1NS(=O)(=O)c1cccc2cccnc12)c1ccccc1`, the Potency entry in experiment [1], in [4], in experiment [15], in experiment [9], in experiment [10] and in [11] was “inactive” in each case. Moreover, the Potency result (in experiment [13]; with Aromatase (Homo sapiens)) was “inactive” throughout. For the same compound, the values for the Potency in experiment [3] and in [14] were 57.9 µM (active) and 64.9 µM (active), respectively. Besides, in experiment [7], the compound was classed as inactive.
Turning to `Cc1nc2ccccn2c(=O)c1CCN1CCC(C(=O)c2ccc(F)cc2)CC1`, the Potency entry in experiment [1], in experiment [3], in experiment [4], in experiment [5], in experiment [15] and in experiment [8] was “inactive” each time. The Potency result (in [9]; in experiment [10]; in [11]; in [13]; in the experiment with Aromatase (Homo sapiens)) was “inactive” in each case. Further, the compound was classed as inactive in experiment [7].
Regarding `CCC(C(=O)OCCN(CC)CC)c1ccccc1` (centres undefined), the Potency result in [1], in experiment [2], in experiment [4], in experiment [18], in experiment [19] and in [16] was “inactive” throughout. Further, the Potency result in [17], in experiment [15], in experiment [6], in experiment [8], in experiment [9] and in experiment [10] was “inactive” throughout. Besides, the Potency entry (in experiment [11]; in experiment [12]; in experiment [13]; with Aromatase (Homo sapiens)) was “inactive” each time. Further, the outcome in [7] was inactive.
Consider `NC(=O)N(O)[C@@H]1COc2cc(OCc3ccccc3)ccc21`, for which the Potency entry in experiment [1], in experiment [4], in [15], in [8], in experiment [9] and in experiment [10] was “inactive” in each case. Also, the Potency entry (in [13]; with Aromatase (Homo sapiens)) was “inactive” in each case. Also, the Potency in experiment [3] was 68.6 µM (active); in experiment [14], 61.1 µM (active); in experiment [6] it was 61.1 µM (active).
Take `CC(CCO)CCc1ccccc1` (centres undefined): the Potency result in experiment [1], in experiment [14], in experiment [4], in experiment [5], in experiment [15] and in experiment [6] was “inactive” each time. The Potency result in experiment [8], in experiment [9], in experiment [10], in [11], in experiment [12] and in experiment [13] was “inactive” each time. Also, the Potency entry in the experiment with Aromatase (Homo sapiens) was “inactive”. Also, in experiment [7], the compound was called inactive.
Regarding `c1cc[c]([Bi]([c]2ccccc2)[c]2ccccc2)cc1`, the Potency result in [1], in [4], in [8], in experiment [9], in experiment [10] and in [12] was “inactive” in each case. Moreover, the Potency result (in [13]; in the experiment with Aromatase (Homo sapiens)) was “inactive” in each case. Further, the Potency in experiment [2] was 61.1 µM (active); in experiment [14], 61.1 µM (active); in [6], 54.5 µM (active); in experiment [11] it was 21.7 µM (active). In experiment [7], the outcome was inactive.
Consider `Cc1ccc(S)cc1`, for which the Potency result in experiment [1], in experiment [4], in experiment [5], in experiment [15], in experiment [10] and in [11] was “inactive” each time. The Potency entry (in experiment [12]; in [13]; in the experiment with Aromatase (Homo sapiens)) was “inactive” throughout. Also, the Potency in experiment [2] is 61.1 µM (active).
